# Measurements published in PubChem BioAssay AID430 (Sanford-Burnham Center for Chemical Genomics, 2006).
# Among all 63,000 compounds or so, about 1,100 (1.7%) were called active. This excerpt belongs to a sample that is enriched for actives. Potency and affinity values are given separately. Unmarked numbers belong to inactive results. Cut-off read from the data, not from the text of the source: active = cytotoxicity above about 50%; inactive = the rest.
# Assay: cytotoxicity in HPDE-C7 cells, cell-based, fluorescence, HTS (AID 430);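 note: cells exposed to compound for 48 hours before viability readout; 0% = vehicle and 100% = reference cytotoxic drug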
# Settings: HPDE-C7 pancreatic duct cells viability, at 10 µM, active compounds read high
row,SMILES,cytotoxicity
1,COc1ccc(S(=O)(=O)Nc2cccc(Cl)c2)cc1OC,13.9%
2,Cc1cc(C)nc(NC(=O)NS(=O)(=O)N2CCCCCC2)n1,-13.1%
3,CCCCNC(=O)c1c(N)n(/N=C/c2ccccn2)c2nc3ccccc3nc12,50.5% (active)
4,O=C(Nc1nc(-c2cccs2)cs1)c1ccc(S(=O)(=O)N2CCCC2)cc1,6.2%
5,CCCCn1c(=O)[nH]c(=O)c2c1nc(COC(=O)c1c(C)noc1C)n2CCC,-7%
6,CCc1nc2ccccc2n1CC(=O)N(C(C)CC)C1CCS(=O)(=O)C1 (centres undefined),-20.3%
7,COc1ccc(-c2nnnn2-c2ccccc2OC)cc1,46.6%
8,COc1cc(NC(=O)c2ccc(COc3ccccc3Br)o2)cc(OC)c1OC,56.6% (active)
9,CCOC(=O)c1c(CN2CCCCC2C)oc2ccc(OC)cc12 (centres undefined),3.6%
10,CN(Cc1ccccc1)S(=O)(=O)c1ccc(C(=O)Nc2nnc(C3CC3)o2)cc1,28.3%
11,CCOc1cc(/C=N/n2cnnc2)ccc1OCC(=O)Nc1ccccc1OC,7.2%
12,COc1ccc(-c2ccc(NCCC3=CCCCC3)nn2)cc1OC,18.1%
13,COc1cc(-c2csc(N3CCOCC3)n2)cc(OC)c1OC,4.3%
14,COCCCNC(=O)CCCn1c(=O)[nH]c2ccccc2c1=O,-15.8%
15,O=C(c1ccc(Cl)cc1)C1CCN(C(=O)NC2CCCCC2)CC1,-11.6%
16,c1ccc(-n2nnnc2Oc2cccc3cccnc23)cc1,19.3%
17,CCOC(=O)CN(C(=O)CSc1nnc(-c2ccncc2)n1CCCN(C)C)c1ccccc1,-4.8%
18,COCCn1nnnc1C(c1ccc(OC)cc1OC)N1CCN(c2ccccc2)CC1 (centres undefined),-2%
19,Cc1c(C(=O)Nc2cccc(Cl)c2)oc2ccc(S(=O)(=O)N3CCC4(CC3)OCCO4)cc12,55.3% (active)
20,CC1(C)Cc2c(sc3ncn4nc(CCC(=O)O)c(=O)nc4c23)CO1,-23.3%
21,CC(C)OCCCNC(=O)c1c(N)n(/N=C/c2ccccn2)c2nc3ccccc3nc12,28.4%
22,O=C(O)c1ccc(NC(=O)C2CC=CCC2C(=O)O)cc1 (centres undefined),-3.4%

row,SMILES,cytotoxicity
1,O=C(Nc1ccon1)c1cccc(S(=O)(=O)N2CCCC2)c1,-18.1%
2,CCOC(=O)N1CCN(c2c(NCc3cccs3)c(=O)c2=O)CC1,46.8%
3,CCOC(=O)c1c(C)oc2c1c(C=NCc1ccccn1)c(O)c1ccccc12,91% (active)
4,Clc1ccccc1CN(Cc1ccccc1)c1ncnc2nc[nH]c12,82.7% (active)
5,COc1cc(S(=O)(=O)N2CCCC3(CCCCC3)C2)ccc1-n1cnnn1,78.1% (active)
6,O=C(Cc1cn2ccsc2n1)Nc1nc2c(s1)CN(Cc1ccccc1)CC2,-4.7%
7,CCN1CCCC1CNC(=O)C1CCCN(S(=O)(=O)c2cccc3nsnc23)C1 (centres undefined),61.7% (active)
8,C(=N\n1cnnc1)/c1cccc(OCCOc2ccccc2)c1,2.1%
9,COc1ccc(Cl)cc1S(=O)(=O)n1nnc2ccccc21,3.1%
10,NC(=O)c1nn(-c2ccccc2)nc1NC(=O)CN1CCCCC1,-13.3%
11,COc1ccc2c(c1)C=CC1(O2)N(CCO)c2ccccc2C1(C)C (centres undefined),32.6%
12,N#Cc1cc2c(nc1SCC(=O)NCc1ccc3c(c1)OCO3)CCCCC2,-27.8%
13,CCC(c1nnnn1Cc1cccs1)N1CCN(c2nc3ccccc3s2)CC1 (centres undefined),-1.9%
14,CN(C)CCCNc1ncnc2c1cnn2-c1ccccc1,-5.5%
15,CCOC(=O)C1CCCN(C(=O)CN2CCN(Cc3ccc(Cl)cc3)C2=O)C1 (centres undefined),-28.3%
16,O=c1c2ccccc2c(/C=N/c2ncn[nH]2)c(O)n1Cc1ccccc1,5.2%
17,CCOC(=O)c1c(NC(=O)c2cccs2)sc(C)c1CC,-2.4%
18,Cn1cccc1Cc1nnc(SCC(=O)Nc2ccc(F)cc2)n1-c1ccc(F)cc1,-3.8%
19,CCOC(=O)CS(=O)(=O)c1nc(-c2ccccc2)cc(C(F)(F)F)n1,27.1%
20,Cc1cc2c(c(=O)n1CCN(C)C)C(c1ccc(Br)cc1)C(C#N)=C(N)O2 (centres undefined),73.4% (active)
21,COc1ccc(-c2[nH]ncc2-c2cnn(-c3ccccc3)c2)c(O)c1,-0.4%
22,COc1ccc(C/C(O)=C(\C#N)c2nc3ccccc3s2)cc1,46.3%

row,SMILES,cytotoxicity
1,Cc1c(C(=O)OC2CCCC2)[nH]c2c1C(=O)CC(c1ccco1)C2 (centres undefined),79.3% (active)
2,O=C(Nc1c(F)cc(F)cc1Br)c1cc(-c2ccc(O)cc2)on1,54.4% (active)
3,COc1ccc(NC(=O)CSc2nnc(-c3ccccn3)n2N)cc1,-17.7%
4,C/C(=C\c1ccco1)C1C(C#N)=C(N)OC2=C1C(=O)CC(C)(C)C2 (centres undefined),-2%
5,COCCN1Cc2cccc(C(=O)NCc3ccc4c(c3)OCO4)c2C1=O,-2.7%
6,CCc1ccc2c(COn3nnc4ccc(S(=O)(=O)N(C)C)cc43)cc(=O)oc2c1,59.1% (active)
7,CCOc1ccc2[nH]c(=O)c(CN(Cc3ccco3)C(=O)c3cccc(F)c3)cc2c1,78% (active)
8,COC(=O)COc1ccc(S(=O)(=O)NCCC2=CCCCC2)cc1C,-2.4%
9,CCOC(=O)c1c(C)nn(Cc2ccccc2)c1N,-1.6%
10,Fc1ccc2[nH]c3c(N4CCN(C5CCCCC5)CC4)ncnc3c2c1,10.6%
11,COc1cccc(-c2nnc(NC(=O)c3ccc(S(=O)(=O)N4CCOCC4)cc3)o2)c1,13.7%
12,Cc1cccc(Nc2nc(-c3ccccn3)cs2)n1,0.3%
13,O=C1c2oc3ccc(Cl)cc3c(=O)c2C(c2cccc(Br)c2)N1CCO (centres undefined),0.8%
14,Cn1c(SCc2ccccc2)nnc1-c1ccncc1,-1.5%
15,O=C1c2ccncc2C(=O)N1C1CCCCC1,-7.2%
16,COc1ccccc1N1CCN(C(=O)C2CC=CCC2C(=O)O)CC1 (centres undefined),9.5%
17,COc1cccc(CN(C)C(=O)c2ccc(S(=O)(=O)N3CCCC3)cc2)c1OC,-5.4%
18,Cc1ccc(Cl)c(Nc2ccccc2C(=O)O)c1Cl,66.2% (active)
19,Cc1cc(NC(=O)CSc2nnc3c(C)cc4cc(C)c(C)cc4n23)no1,6.8%
20,O=C(Cn1cnc2ccccc2c1=O)OCC(=O)c1ccc2c(c1)OCCO2,3%
